# Activity calls are given as the source filed them.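 Rule for the calls: active = inhibition at or above 50% relative to wild type and mutant plate controls; inactive = inhibition below 50%.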
# Experiment: loss of swimming-algae plug formation – whole organism, Chlamydomonas reinhardtii, WT vs cilia-less mutant, absorbance, 96-well, primary screen (AID 463189);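 note: 0% = wild type cc124 cells in DMSO and 100% = ciliumless bld1 mutant cells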
# Conditions: Chlamydomonas reinhardtii gravitaxis, OD600 absorbance, 2 days; at 10 µM; stronger effect = higher value
row,Compound,inhibition
1,c1ccc2c(c1)[I+]c1ccccc1-2,152% (active)
2,N#CC(C#N)=Cc1ccc(O)c(O)c1,1.54% (inactive)
3,Nc1ccc(CCN2CCN(c3cccc(C(F)(F)F)c3)CC2)cc1,40.5% (inactive)
4,NCC(O)c1cc(O)c(O)cc1F (stereo not drawn),1.21% (inactive)
5,Cc1nccc2c1[nH]c1ccccc12,10.4% (inactive)
6,C[N+](C)(C)CC#CCN1CCCC1=O,-6.29% (inactive)
7,C=CCN1CC[C@]23CCCCC2[C@H]1Cc1ccc(O)cc13 (stereo partly drawn),7.64% (inactive)
8,NC(=O)CN1CC(O)CC1=O (stereo not drawn),9.01% (inactive)
9,CCN(CCCl)Cc1ccccc1Br,6.59% (inactive)
10,C[C@H]1C2Cc3ccc(O)cc3C1(C)CCN2CC1CC1 (stereo partly drawn),8.28% (inactive)
11,CC(Cc1ccc(O)cc1)NCC(O)c1cc(O)cc(O)c1 (stereo not drawn),1.02% (inactive)
12,NC(=O)CN1CCCC1=O,-12.5% (inactive)
13,CCCn1c(=O)c2[nH]c(C3CCCC3)nc2n(CCCOC(=O)c2ccc(S(=O)(=O)F)cc2)c1=O,0.089% (inactive)
14,CCCCc1ccc(C(=O)O)nc1,-11.3% (inactive)
15,O=P1(N(CCCl)CCCl)NCCCO1 (stereo not drawn),-0.869% (inactive)
16,Nc1ncnc2c1ncn2[C@@H]1O[C@H](COP(=O)(O)CP(=O)(O)OP(=O)(O)O)[C@H](O)C1O (stereo partly drawn),8.43% (inactive)
17,CCC1(c2ccc(N)cc2)CCC(=O)NC1=O (stereo not drawn),-0.133% (inactive)
18,CCN(CC)C(=O)N[C@@H]1C[C@@H]2c3cccc4[nH]cc(c34)C[C@H]2N(C)C1,5.28% (inactive)
19,Cc1ncc(CNC(=O)N(CCCl)N=O)c(N)n1,3.94% (inactive)

row,Compound,inhibition
1,CN1CC[C@@]2(C)c3cc(O)ccc3N(C)C12 (stereo partly drawn),-1.8% (inactive)
2,O=C(O)c1cc[c]([Hg][Cl])cc1,9.04% (inactive)
3,CCCCC/C=C\C/C=C\C/C=C\C/C=C\CCCC(=O)NCC(=O)O,-0.074% (inactive)
4,C[C@H](N)CN1CCc2ccc(Br)cc21,-3.37% (inactive)
5,Cc1cccc(C)c1NC1=NCCCS1,6.94% (inactive)
6,CCCCCCC(C)(C)c1ccc([C@@H]2C[C@H](O)CC[C@H]2CCCO)c(O)c1,-3.04% (inactive)
7,CC[N+](CC)(CC)CC,6.89% (inactive)
8,CC(=O)NCCc1c[nH]c2ccccc12,7.09% (inactive)
9,C[N+](C)(C)CCOC(=O)CBr,0.371% (inactive)
10,CN1CCC23CCCC[C@H]2C1Cc1ccc(O)cc13 (stereo partly drawn),-3.02% (inactive)
11,CCCN(CCC)C1CCc2cccc(O)c2C1 (stereo not drawn),1.17% (inactive)
12,Fc1ccc(C(OCCN2CCN(CCCc3ccccc3)CC2)c2ccc(F)cc2)cc1,12.7% (inactive)
13,NNCc1cccc(O)c1,-4.41% (inactive)
14,C[Se]C[C@H](N)C(=O)O,1.72% (inactive)
15,CN1C2CCC1CC(OC(c1ccccc1)c1ccc(Cl)cc1)C2 (stereo not drawn),11.8% (inactive)
16,CN1CCc2cccc(Cl)c2CC1,9.04% (inactive)
17,Oc1ccc2c3c1O[C@H]1c4[nH]c5c(c4C[C@@]4(O)[C@@H](C2)N(CC2CC2)CC[C@]314)C[C@@]1(O)[C@H]2Cc3ccc(O)c4c3[C@@]1(CCN2CC1CC1)[C@H]5O4,-0.992% (inactive)
18,O=C(O)C1C2CCC(O2)C1C(=O)O (stereo not drawn),-11.7% (inactive)
19,CC(N)[C@H](O)c1ccc(O)c(O)c1 (stereo partly drawn),1.5% (inactive)

# Reference: PubChem BioAssay
